These results are taken from PubChem BioAssay (EPA / NIEHS).

SMILES strings stand for the structures. Calls of active or inactive are those of the source. The calls were made as follows: active = hit-call score of the fitted dose curve at least 0.9, where 1 is the maximum; inactive = score below 0.9.

Read-out in the assay: UDP glucuronosyltransferase (UGT1A1), UGT1A1 (gene 54658)
As to the kind of experiment: LTEA_HepaRG_UGT1A1: Life Technologies and Expression Analysis (LTEA) Assay for UDP glucuronosyltransferase (UGT1A1) using HepaRG (AID 2283538). Particulars: mRNA level, 48 h; actives raise or lower the signal. As for the experimental part: LTEA_HepaRG is a cell based, multiplexed-readout assay that uses HepaRG, a human liver cell line, with measurements taken at 48 hours after chemical dosing on a 96-well plate.LTEA_HepaRG_UGT1A1 is one of 102 assay component(s) measured in the LTEA HepaRG cell culture assay. It is a marker of Steatosis/NR mediated metabolism.Data from the assay component LTEA_HepaRG_UGT1A1 was analyzed into 1 endpoint. This assay endpoint, LTEA_HepaRG_UGT1A1, was analyzed with bidirectional fitting relative to DMSO as the negative control and baseline of activity. Using a type of inducible reporter, measures of mRNA induction for gain or loss-of-signal activity can be used to understand regulation of transcription factor activity. To generalize the intended target to other relatable targets, this assay endpoint is annotated to the transferase intended target family, where the subfamily is glucuronosyltransferase.
A total of 1060 chemcials from the ToxCast library were tested in eight-point concentration-response experiments. Cell culture and cytotoxicity assays were conducted at Thermo Fisher Scientific's Custom Services facility (Madison, WI). A single lot of human HepaRG cells (Thermo Fisher Scientific, Frederick, MD) was used for the cell culture experiments. 96-well format collagen type I coated plates of human HepaRG cells were prepared using established methods. Briefly, cryopreserved HepaRG cells were thawed, plated at a density of approximately 100,000 cells/well in HepaRG Thaw, Plate, and General Purpose media (HPRG770, Thermo Fisher Scientific), and incubated for 48 hours. 0.5% DMSO was selected as vehicle control to balance the requisite need of DMSO in HepaRG cultures to maintain differentiation (for example, baseline metabolism, proportions of hepatocytes vs. cholangiocytes), while enabling further hepatic receptor pathway activation (for example, PXR and CAR) in response to chemical exposure. 48 hours after plating, the culture medium was replaced with HepaRG Serum-Free Incudtion Media. Cells were exposed to each test chemical in duplicate and maintained in CO2 incubators for another 48 hours. Chemical plates were thawed to room temperature and 200x concentrations of treatment groups were prepared. 8-point conentration-reponse curves were made with the highest exposure at 100 uM, followed by half-log dilutions, all in 0.5% DMSO. Each test plate contained variouse controls, induction positive controls (1mM phenobarbital), cytotoxicity positive controls ([…] aflatoxin B1), vehicle controls (0.5% DMSO), and total lysis controls (0.5% DMSO). Cell morphology images were taken using an Essen IncuCyte FLR automated microscope, with six 96-well plates imaged in about 24 minutes. Images were captured and exported and JPEG files. Spent culture media was transfered to black-well plates for the LDH assay, and remaining media was sorted at -80 C for later use. Cells were treated with RLT buffer and frozen until shipped for gene expression analysis. Total RNA was isolated from the cell suspension in 75 uL of Buffer RLT (Qiagen, Germantown, MD 20874) by Quintiles/Expression Analysis (Durham, NC) using a custom isolation procedure. Total RNA from each plate well was transferred to a preamplification plate. Fluidigm's 96.96 Dynamic ArrayTM (Fluidigm, Amsterdam, the Netherlands) technology was used for gene expression analyses by quantitative reverse transcription polymerase chain reaction (qRT-PCR, performed by Quintiles/Expression Analysis, Durham, NC)89. Standard TaqManTM Assays (Applied Biosystems/ThermoFisher Scientific, Foster City, CA) were used to assess the expression of 93 genes selected based on their selectivity and sensitivity to important hepatic receptors known to be modulated by environmental chemicals; importance in human hepatocyte functionality; and hepatotoxicity. […]
As for `O=C1NS(=O)(=O)c2ccccc21`, the call was inactive.

With `CCCCCCCCCCCCCCC`, the AC50 was 19.8 µM (active).

Consider `CN(Cc1cnc2nc(N)nc(N)c2n1)c1ccc(C(=O)N[C@@H](CCC(=O)O)C(=O)O)cc1`, for which the compound was classed as inactive.

As for `N=C(N)c1ccc(OCCCCCOc2ccc(C(=N)N)cc2)cc1`, the AC50 is 4.48 µM (active).

For the compound `CCCCC(CC)C(=O)O` (stereo unspecified), the result was inactive.

Regarding `CCCCCCCCCCCCOS(=O)(=O)O`, the AC50 is 91.7 µM (active).

For `CS(=O)(=O)c1ccc([C@@H](CC2CCCC2)C(=O)Nc2cnccn2)cc1Cl`, the AC50 is 12.2 µM (active).

Regarding `CCC(C)c1ccccc1O` (stereo unspecified), the call was inactive.

`CCCCC=O`: the call was inactive.

Take `CN(C)CCOC(c1ccccc1)c1ccccc1`: the outcome was inactive.

Take `CCCCc1oc2ccccc2c1C(=O)c1cc(I)c(OCCN(CC)CC)c(I)c1`: the AC50 is 60.7 µM (active).

As to `CC(=O)Nc1ccc(O)cc1`, the compound was called inactive.

For the compound `O=C(CCCN1CCC(O)(c2ccc(Cl)cc2)CC1)c1ccc(F)cc1`, the AC50 was 79.3 µM (active).

Consider `Cc1[nH]nc2c1N=C(c1ccccc1Cl)c1cc([N+](=O)[O-])ccc1N2`, for which the compound was classed as inactive.

Take `O=C(c1ccccc1)c1ccccc1`: the AC50 was 4.85 µM (active).

In the case of `OCC(CO)(CBr)CBr`, the outcome was inactive.
